Measured values taken from PubChem BioAssay AID1540 (National Center for Advancing Translational Sciences (NCATS), 2009).
“And” between values parts separate entries of the source, which are not always exact repeats. Equal values may be shown once. Inconclusive results are not listed. A number with no mark means an inactive call. The source made the active and inactive calls. Calls come from the whole dose curve; as a rule, active = well fitted activation curve with a large enough effect; inconclusive = small, poorly fitted or top-dose-only effect, or effect the other way; inactive = flat fitted curve, though single readings scatter.

These compounds were tested against Pyruvate kinase PKM (Homo sapiens) (UniProt P14618) (assay: Secondary assay for Activators of Human Pyruvate Kinase M2 isoform). Settings: purified hPK-M2, LDH-coupled NADH fluorescence kinetic; series mostly up to 57.5 µM; activation: at the top concentration.
Description: Confirmatory assay NIH Chemical Genomics Center [NCGC] Matthew G. Vander Heiden, M.D., Ph.D. [Harvard Medical School, 77 Avenue Louis Pasteur, Boston, MA 02115] NCGC Assay Overview: Human pyruvate kinase muscle 2 (hPK-M2)enzyme was supplied as a highly purified (>95% pure) preparation from Harvard Medical School and a secondary assay was used to evaluate compounds. This assay couples the formation of pyruvate from hPK-M2 using lactate dehydrogenase (LDH) and NADH. The depletion of NADH is followed in a fluorescent-based kinetic assay that follows the formation of pyruvate to lactate, as catalyzed LDH (described by Hannaert et al., 2002)1 Pyruvate kinase substrates, PEP and ADP, were present in the assay at 0.1 mM and 4 mM respectively. In this kinetic assay initial rates were determined by following the fluorescence of NADH depletion.
NCGC Assay Protocol Summary: Three uL of substrate mix (final concentration, 50 mM Tris-Cl pH 8.0, 200 mM KCl, 15 mM MgCl2, 0.1 mM PEP, 4.0 mM ADP, and 0.2 mM NADH) was dispensed into black-solid 1536 well plates. 23 nL of compounds were delivered by a pin tool and 1 uL of enzyme mix (final concentrations, 10 nM hPK-M2 and 1 uM of LDH) was added. Plates were immediately placed in ViewLux (Perkin Elmer) and NADH fluorescence was determined at 30 second exposure intervals for between 3 and 6 minutes. Data were normalized to the uninhibited and EC100 activation using known activators such as fructose-bis-phosphate.

Pyruvate kinase PKM (Homo sapiens), sequence (P14618 whole entry, looked up, canonical isoform): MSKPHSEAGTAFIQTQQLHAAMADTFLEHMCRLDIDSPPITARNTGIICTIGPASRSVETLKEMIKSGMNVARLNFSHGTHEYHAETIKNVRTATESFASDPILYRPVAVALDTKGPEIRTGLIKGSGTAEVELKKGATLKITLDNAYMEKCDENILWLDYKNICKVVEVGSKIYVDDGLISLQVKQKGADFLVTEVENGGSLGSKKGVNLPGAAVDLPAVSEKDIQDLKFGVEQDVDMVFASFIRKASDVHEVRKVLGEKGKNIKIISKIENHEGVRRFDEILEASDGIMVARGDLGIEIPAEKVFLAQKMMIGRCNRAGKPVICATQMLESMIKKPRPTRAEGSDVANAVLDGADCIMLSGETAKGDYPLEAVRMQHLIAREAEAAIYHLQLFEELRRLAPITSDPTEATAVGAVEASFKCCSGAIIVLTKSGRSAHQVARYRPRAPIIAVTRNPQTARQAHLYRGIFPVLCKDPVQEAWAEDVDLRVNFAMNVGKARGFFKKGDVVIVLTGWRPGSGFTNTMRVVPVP

Question: How did the Potency turn out when `COc1cc2c(s1)c1cnn(Cc3ccccc3F)c(=O)c1n2C` was run?
Answer: 158 nM (active)

Question: Which “activation” value does the source give for `CS(=O)(=O)Nc1cccc(-c2cc(F)c(S(=O)(=O)N3CCN(S(=O)(=O)c4ccc5c(c4)OCCO5)CC3)cc2F)c1` here?
Answer: -11.4%

Question: Which Potency does the source give for `COc1cccc(Cn2ncc3c4sc(S(C)=O)cc4n(C)c3c2=O)c1` (stereo not given) here?
Answer: 146 nM (active)

Question: With `O=S(=O)(c1cccc(O)c1)N1CCN(S(=O)(=O)c2c(F)cccc2F)CC1` as the compound, how does the Potency read?
Answer: 183 nM (active)

Question: For `CCn1c2cc(C)sc2c2cnn(Cc3ccccc3F)c(=O)c21`, which Potency is on record?
Answer: 5010 nM (active)

Question: Which Potency does the source give for `Cc1cc2c(s1)c1cnn(Cc3ccc(C)c(F)c3F)c(=O)c1n2C` here?
Answer: 141 nM (active)

Question: With `COc1cc(F)c(S(=O)(=O)N2CCN(S(=O)(=O)c3cccc(N)c3)CC2)c(F)c1` as the compound, how does the Potency read?
Answer: 73 nM (active)

Question: Which Potency does the source give for `COc1ccc(Cn2ncc3c4sc(C)cc4n(C)c3c2=O)cc1` here?
Answer: 199 nM (active)

Question: `Cn1c2cc(S(C)(=O)=O)sc2c2cnn(Cc3ccccc3F)c(=O)c21` was tested. Which Potency did it give?
Answer: 447 nM (active)

Question: Which Potency does the source give for `COc1cc(F)c(S(=O)(=O)N2CCN(S(=O)(=O)c3ccc(N)cc3)CC2)c(F)c1` here?
Answer: 183 nM (active)

Question: With `C[C@@H]1CN(S(=O)(=O)c2ccc3c(c2)OCCO3)CCN1S(=O)(=O)c1c(F)cccc1F` as the compound, how does the Potency read?
Answer: 3550 nM (active)

Question: `Cc1cc2c(s1)c1cnn(Cc3c(F)c(F)cc(F)c3F)c(=O)c1n2C` was tested. Which Potency did it give?
Answer: 398 nM (active)

Question: For `O=S(=O)(c1ccc2c(c1)OCCCO2)N1CCN(S(=O)(=O)c2c(F)cccc2F)CC1`, which Potency is on record?
Answer: 501 nM (active)

Question: For `Cc1cc2c(s1)c1cnn(Cc3ccc(F)cc3F)c(=O)c1n2C`, which Potency is on record?
Answer: 178 nM (active)

Question: For `COc1ccc(S(=O)(=O)N2CCN(S(=O)(=O)c3ccc(OC)cc3)CC2)cc1`, which Potency is on record?
Answer: 398 nM (active) and 282 nM (active)

Question: How did the Potency turn out when `C[C@H]1CN(S(=O)(=O)c2c(F)cccc2F)CCN1S(=O)(=O)c1ccc2c(c1)OCCO2` was run?
Answer: 5010 nM (active)

Question: `Cc1ccc(Cn2ncc3c4sc(C)cc4n(C)c3c2=O)cc1` was tested. Which Potency did it give?
Answer: 1260 nM (active)

Question: With `CN1CCOc2ccc(S(=O)(=O)N3CCN(S(=O)(=O)c4c(F)cccc4F)CC3)cc21` as the compound, how does the Potency read?
Answer: 3.55 µM (active) and 708 nM (active)

Question: For `O=S(=O)(c1ccc2ccccc2c1)N1CCN(S(=O)(=O)c2c(F)cccc2F)CC1`, which Potency is on record?
Answer: 8.91 µM (active) and 158 nM (active)

Question: With `Cn1c2cc([N+](=O)[O-])sc2c2cnn(Cc3ccccc3F)c(=O)c21` as the compound, how does the Potency read?
Answer: 251 nM (active)

Question: Which Potency does the source give for `COc1cc(F)c(S(=O)(=O)N2CCN(S(=O)(=O)c3ccco3)CC2)c(F)c1` here?
Answer: 116 nM (active)

Question: How did the Potency turn out when `CC(=O)Nc1cccc(S(=O)(=O)N2CCN(S(=O)(=O)c3c(F)cccc3F)CC2)c1` was run?
Answer: 14600 nM (active)

Question: How did the Potency turn out when `Cc1cc2c(s1)c1c(C)nn(Cc3ccc(F)cc3)c(=O)c1n2C` was run?
Answer: 2820 nM (active)

Question: With `Cn1c2cc(C(=O)O)sc2c2cnn(Cc3ccccc3F)c(=O)c21` as the compound, how does the Potency read?
Answer: 8910 nM (active)

Question: How did the Potency turn out when `Nc1ccc(S(=O)(=O)N2CCCN(S(=O)(=O)c3ccc4c(c3)OCCO4)CC2)cc1` was run?
Answer: 366 nM (active)

Question: With `Nc1ccc(S(=O)(=O)N2CCN(S(=O)(=O)c3c(F)cccc3F)CC2)cc1` as the compound, how does the Potency read?
Answer: 410 nM (active)

Question: How did the Potency turn out when `Cn1c2cc(S(C)=O)sc2c2cnn(Cc3ccccc3F)c(=O)c21` (stereo not given) was run?
Answer: 398 nM (active)

Question: Which Potency does the source give for `O=S(=O)(c1ccc2c(c1)OCCO2)N1CCN(S(=O)(=O)c2ccccn2)CC1` here?
Answer: 2820 nM (active)

Question: `CCc1cc2c(s1)c1cnn(Cc3ccccc3F)c(=O)c1n2C` was tested. Which Potency did it give?
Answer: 631 nM (active)

Question: `Cc1cc2c(s1)c1cnn(Cc3c(F)cccc3Cl)c(=O)c1n2C` was tested. Which Potency did it give?
Answer: 158 nM (active)

Question: Which Potency does the source give for `Cc1cc2c(s1)c1cnn(Cc3cc(C(F)(F)F)cc(Cl)c3F)c(=O)c1n2C` here?
Answer: 562 nM (active)

Question: `Cn1c2cc(B(O)O)sc2c2cnn(Cc3c(F)cccc3Cl)c(=O)c21` was tested. Which Potency did it give?
Answer: 6310 nM (active)

Question: How did the Potency turn out when `Cc1ccc(Cn2ncc3c4sc(C)cc4n(C)c3c2=O)c(C)c1` was run?
Answer: 1780 nM (active)

Question: `Cn1c2cc(C#N)sc2c2cnn(Cc3ccccc3F)c(=O)c21` was tested. Which Potency did it give?
Answer: 355 nM (active)

Question: `CCNc1cccc(S(=O)(=O)N2CCN(S(=O)(=O)c3ccc4c(c3)OCCO4)CC2)c1` was tested. Which “activation” value did it give?
Answer: 2.57%

Question: `O=S(=O)(c1ccc2c(c1)OCCO2)N1CCCN(S(=O)(=O)c2c(F)cccc2F)CC1` was tested. Which Potency did it give?
Answer: 891 nM (active)

Question: How did the Potency turn out when `Cc1cc2c(s1)c1cnn(Cc3c(F)cccc3F)c(=O)c1n2C` was run?
Answer: 141 nM (active)

Question: `Nc1cccc(S(=O)(=O)N2CCN(S(=O)(=O)c3c(F)cccc3F)CC2)c1` was tested. Which Potency did it give?
Answer: 206 nM (active)

Question: With `CCOC(=O)CCc1cc(F)c(S(=O)(=O)N2CCN(S(=O)(=O)c3ccc4c(c3)OCCO4)CC2)cc1F` as the compound, how does the Potency read?
Answer: 10000 nM (active)

Question: For `O=C1CN(S(=O)(=O)c2ccc3c(c2)OCCO3)CCN1S(=O)(=O)c1c(F)cccc1F`, which Potency is on record?
Answer: 2820 nM (active)
